Experimental data as given in ChEMBL document CHEMBL3988442, “University of Dundee, Small-Polar-MMV Screening Library” (2021).
The whole screen tested about 48,000 compounds, of which about 13,000 (27%) showed an effect of 50% or more. The list shows a part of the results.

These compounds were tested on Wolbachia pipientis (assay: Anti-Wolbachia Cell-Based Screen). Conditions: 5 µM.
Format: functional
Design: scale not given: in the data most compounds retested in dose-response had high values
In the case of `CC(C)=CCS(=O)(=O)Cc1ccn(-c2cccc(F)c2)n1`, the “Percent Effect” value was -8.164%. For `CC(C)CN1C(=O)CO[C@@H]2CN(C(=O)[C@H]3CCCO3)C[C@H]21`, the “Percent Effect” value was -3.768%. For `N#CC(NC(=O)CS(=O)(=O)C1CCCC1)c1ccc(F)cc1F` (stereo unspecified), the “Percent Effect” value was 10.46%. `CNC(=O)c1ccc(=O)n(Cc2csc(N(C)C(C)=O)n2)c1` was tested, and the “Percent Effect” value was 1.068%. With `CN(C)c1ccc(C(=O)N2CCCC2c2ccc(Cl)cc2)nn1` (stereo unspecified) the “Percent Effect” value was -0.3166%. In the case of `c1ccc(SCCN2CCCC(Cn3ccnc3)C2)cc1` (stereo unspecified), the “Percent Effect” value was -2.811%. In the case of `CNc1cncc(C2CCCN(S(C)(=O)=O)C2)n1` (stereo unspecified), the “Percent Effect” value was -7.969%. `Cc1ccc2c(c1)CCC2NCc1c(C)nn(CCO)c1C.Cl` (stereo unspecified) was tested, and the “Percent Effect” value was 9.193%. For `Cc1ccc(C(=O)NS(C)(=O)=O)cc1-n1cccc1`, the “Percent Effect” value was 119%. For `O=C(CSc1nncs1)N1CCN(Cc2ccc(Cl)cc2)CC1`, the “Percent Effect” value was -10.59%. `COC1CCN(C(=O)NCC(N)=O)CC(=O)N(C)c2ccccc21` (stereo unspecified) was tested, and the “Percent Effect” value was 98.17%. For `CC(=O)N1N=C(c2cccs2)OC1C(=O)NCCc1cccc(Cl)c1` (stereo unspecified), the “Percent Effect” value was 135.3%. In the case of `CC(O)Cc1cn(CC2CCN(C3CCSCC3)CC2)nn1` (stereo unspecified), the “Percent Effect” value was -14.87%. With `CS(=O)(=O)N[C@H]1COC[C@@H]2CN(Cc3ccco3)C[C@@H]21` the “Percent Effect” value was 102.8%. For `CC1CCCN(S(=O)(=O)NCc2ccccc2Cn2cncn2)C1` (stereo unspecified), the “Percent Effect” value was 105.5%. `COc1ccc(S(=O)(=O)N2Cc3c(CN(C)C)nn(C)c3C2)cc1.O=C(O)C(F)(F)F` was tested, and the “Percent Effect” value was -0.8573%. In the case of `CC(c1cccc(O)c1)N(C)S(N)(=O)=O` (stereo unspecified), the “Percent Effect” value was 16.66%. In the case of `CC(=O)NCC(=O)N1CCn2cc(CN3CCN(C)CC3)nc2C1.O=C(O)C(F)(F)F.O=C(O)C(F)(F)F`, the “Percent Effect” value was -9.16%. For `Cc1noc2ncc(C(=O)N3CCCC3c3ccncc3)cc12` (stereo unspecified), the “Percent Effect” value was 1.131%. With `CC(NC(=O)Nc1cccnc1N1CCCC1)c1ccccn1` (stereo unspecified) the “Percent Effect” value was 9.094%. With `O=C(CSc1ccc2c(c1)OCCO2)NS(=O)(=O)c1cccnc1` the “Percent Effect” value was 7.646%. With `Cn1ncc2c(=O)[nH]c(CN3CCCC3CCc3ccccc3)nc21` (stereo unspecified) the “Percent Effect” value was 94.92%. `CC(C)c1cc(C(=O)NCC2CCCN(C(C)C)C2)n(C)n1.Cl` (stereo unspecified) was tested, and the “Percent Effect” value was 153.6%. In the case of `O=C(Cc1ccc2c(c1)CCCC2)N[C@@H]1CC[C@@H](n2ccnc2)[C@@H]1O`, the “Percent Effect” value was 128.7%. For `Cc1n[nH]c2ncc(CNC3CCN(Cc4ccccn4)CC3)cc12.Cl`, the “Percent Effect” value was 0.2679%. For `Cn1cnnc1CCNC(=O)c1ccccc1OC1CCC1`, the “Percent Effect” value was -17.05%. For `Cc1c(F)cccc1NC(=O)N(C(C)CS(C)(=O)=O)C1CC1` (stereo unspecified), the “Percent Effect” value was -14.75%. With `COCCCC1(CO)CCCN(CCc2ccccn2)C1` (stereo unspecified) the “Percent Effect” value was 15.21%. For `Cc1cc(C(=O)N2CCc3c(nc(-c4ccncc4)[nH]c3=O)C2)no1`, the “Percent Effect” value was -7.817%. With `CC(C)N(CC(N)=O)CC(=O)N(C1=CCCCC1)C1CC1` the “Percent Effect” value was -0.3485%. In the case of `O=C(NC1CCS(=O)(=O)C1)c1ccc(-c2ccc(F)cc2)s1` (stereo unspecified), the “Percent Effect” value was 1.727%. With `Cc1ccccc1-c1cncc(C2CCN(CCO)CC2)n1` the “Percent Effect” value was 122.1%. For `CN1CCCCC(C2CCN(S(=O)(=O)c3cn(C)cn3)CC2)C1=O` (stereo unspecified), the “Percent Effect” value was 106.2%. `NC(=O)c1csc(N2C[C@@H](CN3CCOCC3)[C@@H](CO)C2)n1` was tested, and the “Percent Effect” value was 103.5%. With `CC(O)CN1CCN(C(=O)c2cc3ccccc3n2C)CC1` (stereo unspecified) the “Percent Effect” value was 80.19%. `O=C(O)C(F)(F)F.O=C(c1ccc[nH]1)N1CC[C@@H](OCC2CC2)[C@@H]1Cc1cccnc1` was tested, and the “Percent Effect” value was 9.663%. With `CC1(C)COCCN1C(=O)CCc1nc(-c2ccc(Cl)cc2)no1` the “Percent Effect” value was -5.513%. In the case of `CC/C=C(/C)C(=O)NCc1ccnc(OC)c1`, the “Percent Effect” value was -6.401%. `COc1ccc(OCc2nc(C(=O)N3CC(O)C3)co2)cc1` was tested, and the “Percent Effect” value was -10.13%. For `CCn1cc(S(=O)(=O)NC(CO)Cc2c[nH]c3ccccc23)cn1` (stereo unspecified), the “Percent Effect” value was -10.13%. With `CC(NC(=O)NCc1ccoc1)c1ccc2c(c1)CCC(=O)N2` (stereo unspecified) the “Percent Effect” value was -4.231%. With `Cc1[nH]nc2ncc(C(=O)N3CCN(CC(C)C)CC3)cc12` the “Percent Effect” value was 0.1242%. For `O=C(Nc1nccs1)N1CCCC(N2CCNC2=O)C1` (stereo unspecified), the “Percent Effect” value was -14.98%. `CN(CC(=O)N1CC(C)(C)[C@](O)(C2CC2)C1)Cc1cccnc1` was tested, and the “Percent Effect” value was -2.465%. `COCCC1(C(=O)O)CCCN(CCc2ccccc2)C1` (stereo unspecified) was tested, and the “Percent Effect” value was -4.304%. With `COc1ccc(CC(=O)N2CCCC(Cn3cc(CN)nn3)C2)cc1` (stereo unspecified) the “Percent Effect” value was -29.22%. `Cc1cnn(CC(=O)N2CCCN(Cc3cnn(C(C)C)c3)CC2)c1` was tested, and the “Percent Effect” value was 117.3%. For `CNC(=O)CS(=O)(=O)Cc1coc(-c2ccc(OC)cc2)n1`, the “Percent Effect” value was -17.74%. `CCC(=O)Nc1ccc(C(C)NC(=O)COC)cc1` (stereo unspecified) was tested, and the “Percent Effect” value was 92.17%. With `O=C(NCC(O)c1cccs1)c1cccc(Cl)c1` (stereo unspecified) the “Percent Effect” value was -18.24%. With `CCOCC(=O)N1CCCn2c(CN3CCCCC3)nnc2C1` the “Percent Effect” value was 101.4%. `Cc1ccc(CN2C[C@H](OCC3CCOCC3)[C@H]3COC[C@H]32)o1.O=C(O)C(F)(F)F` was tested, and the “Percent Effect” value was 113.3%. With `COCC(=O)N1CC(c2ccnc(Nc3cc(C(F)(F)F)ccn3)n2)C1` the “Percent Effect” value was 171.1%. `O=C(NCc1nc2ccccc2[nH]1)c1cnn2c1OCCC2` was tested, and the “Percent Effect” value was 8.573%. `CCCOC(=O)NCCC1CN(c2cnn(C)c(=O)c2)CCO1` (stereo unspecified) was tested, and the “Percent Effect” value was 96.42%. With `CCc1ccc(C2COCCN2C(=O)NCc2cccc(C#N)c2)o1` (stereo unspecified) the “Percent Effect” value was -15.12%. With `CSCc1cccc(S(=O)(=O)NCCCN2CCOCC2)c1` the “Percent Effect” value was -6.624%. `CC(C)(C)OC(=O)NCC1CCCCN1Cc1ccccn1` (stereo unspecified) was tested, and the “Percent Effect” value was 1.475%. For `Cc1cc(F)ccc1S(=O)(=O)N1C[C@@H](C)[C@@](C)(O)C1`, the “Percent Effect” value was 6.812%. With `CCc1nnc(CNCC2CCN(CC(O)c3ccccc3)CC2)o1` (stereo unspecified) the “Percent Effect” value was 1.305%. `COc1ccc(C2CC(=O)Nc3c2cnn3C2CCCC2)cc1` (stereo unspecified) was tested, and the “Percent Effect” value was -0.6699%. `Cc1cc(C(=O)NCCN2CCCC(C)C2)nn1C` (stereo unspecified) was tested, and the “Percent Effect” value was -3.799%. In the case of `COc1ccc(/C=C/CN2CCC3(C2)CN(C)C(=O)O3)cc1` (stereo unspecified), the “Percent Effect” value was -32.82%. With `CCC(C)NS(=O)(=O)Cc1cccc(NC(=O)c2cc[nH]c2C)c1` (stereo unspecified) the “Percent Effect” value was 3.733%. For `CNC(=O)NC(=O)CCSc1ccccc1C`, the “Percent Effect” value was -14.48%. With `CC(C)CN1CCCn2nc(CNC(=O)CN3CCOC3=O)cc2C1` the “Percent Effect” value was 1.752%. With `O=S1(=O)NC2(CCCN(CCc3ccccc3)C2)COc2ccccc21` (stereo unspecified) the “Percent Effect” value was 103.7%. With `O=C(c1ccc(-n2cnnc2)cc1Cl)N1CCCC2(CCNC2)C1` (stereo unspecified) the “Percent Effect” value was -4.992%. With `Cc1cccc2c1nc1n2[C@@H](CNC(=O)NC(C)C)COC1` the “Percent Effect” value was -19.06%. In the case of `CCC(CO)N(Cc1ccsc1)Cc1ccccc1C(=O)O` (stereo unspecified), the “Percent Effect” value was 6.266%. `O=C(CN1CCCS1(=O)=O)NCCOc1ccc2c(c1)CCC2` was tested, and the “Percent Effect” value was -4.434%. In the case of `COc1ccccc1OC1CN(C(=O)Cc2c(C)nc3ccccn23)C1`, the “Percent Effect” value was -17.73%. `Cc1ccc2c(c1)C(NC(=O)N(C)C)CC21CCN(C)CC1.O=C(O)C(F)(F)F` (stereo unspecified) was tested, and the “Percent Effect” value was 102.1%. For `COc1ccc(-c2ccccc2CN)c(OC)c1`, the “Percent Effect” value was -11.71%. With `COc1ccccc1OCCC(=O)N1CCCC1Cn1cccn1` (stereo unspecified) the “Percent Effect” value was 114.3%. `CCn1cc(Cn2cc(Cl)c(N)n2)c(C)n1` was tested, and the “Percent Effect” value was 11.61%. `CCc1c(C)nc(C)nc1N1CCC(NCCSc2nnnn2C)CC1` was tested, and the “Percent Effect” value was 11.48%. In the case of `Cc1cc(C(=O)N2CCC(c3nccn3Cc3ccccn3)CC2)no1`, the “Percent Effect” value was -9.373%. For `NC(=O)C(CNC(=O)Cc1ccsc1)Cc1ccc(F)cc1` (stereo unspecified), the “Percent Effect” value was 90.7%. `CCn1nc(C)c(CNC(=O)NCC(C)(O)c2ccccc2)c1C` (stereo unspecified) was tested, and the “Percent Effect” value was 3.084%. With `CCN(Cc1noc(C2CCC2)n1)C(=O)CCc1cc2n(n1)CCNC2` the “Percent Effect” value was -16.19%. `Cc1ncnc2c1CCN(c1cc(C(F)(F)F)ncn1)CC2` was tested, and the “Percent Effect” value was -23.9%. For `CNC(C(=O)N1CCC(c2nccn2C(C)C)CC1)c1ccccc1` (stereo unspecified), the “Percent Effect” value was 12.05%. For `Cc1ccc(NC(=O)CS(=O)(=O)NC2CCC(C)CC2)nc1` (stereo unspecified), the “Percent Effect” value was 0.19%. With `CC(C)c1nnc2n1CCN(C(=O)CN1Cc3ccccc3C1=O)C2` the “Percent Effect” value was -9.252%. For `Cc1nn(C)c(C)c1CC(C)NC(=O)NCc1ccoc1C` (stereo unspecified), the “Percent Effect” value was -1.757%. With `O=C([C@H]1C[C@H]2OCC[C@H]2N(C(=O)c2ccnnc2)C1)N1CCCCO1` the “Percent Effect” value was -6.312%. For `Cc1n[nH]c(C2CN(C(=O)c3scnc3C)CCO2)n1` (stereo unspecified), the “Percent Effect” value was -53.57%. For `COc1cccc2ccc(CN3CCN(c4ccncc4)CC3)nc12`, the “Percent Effect” value was 12.14%. With `CCc1nc(C)c(CN2CCOC(Cc3cccc4ccccc34)C2)[nH]1` (stereo unspecified) the “Percent Effect” value was 10.02%. With `COc1ccc(CN(C)Cc2nc3c(cnn3C)c(=O)[nH]2)cc1OC` the “Percent Effect” value was 10.06%. `CCN(CC1CCOC1)C(=O)CSCC(=O)Nc1ccc(C)cc1` (stereo unspecified) was tested, and the “Percent Effect” value was 4.187%. In the case of `N#Cc1cnc(NCCCN2C(=O)COc3ccccc32)c(Cl)c1`, the “Percent Effect” value was 9.033%. In the case of `COc1cccc(CCC2CCCN(C(=O)c3n[nH]c4c3CCC4)C2)c1` (stereo unspecified), the “Percent Effect” value was 9.398%. With `CC(C)CCN1CCN(Cc2nc(C(C)C)no2)CC1` the “Percent Effect” value was -7.959%. `CCN(Cc1ccc(CN(C)C)cc1)C(=O)c1ccncc1O` was tested, and the “Percent Effect” value was 4.477%. In the case of `Cc1cccc2c(CCNS(=O)(=O)C3CCOC3)c[nH]c12` (stereo unspecified), the “Percent Effect” value was 14.98%. In the case of `COc1ccc(NC(=O)C2CCOC2)c(N2CCN(C(C)=O)CC2)n1` (stereo unspecified), the “Percent Effect” value was 4.465%. For `COCCN1CCc2ncnc(NC3CC3)c2CC1`, the “Percent Effect” value was 94.73%. For `COC(=O)CNC(=O)CSCc1nc(O)c2cc(C(C)C)sc2n1`, the “Percent Effect” value was 2.369%. For `CCN(CC)S(=O)(=O)NC(=O)c1cc(C)n(-c2ccccc2)n1`, the “Percent Effect” value was 6.675%. For `CC1CCCN(Cc2ccc(CNC(=O)NCc3ccncc3)cc2)C1` (stereo unspecified), the “Percent Effect” value was -7.368%. For `CCN(C)CC1CCN(C(=O)Nc2ccc(C)cc2)C1` (stereo unspecified), the “Percent Effect” value was -10.96%. `O=C(c1cnc(NCc2sccc2Br)c(Cl)c1)N1CCCCC1` was tested, and the “Percent Effect” value was -7.953%. In the case of `COc1cc(C)c(CNC(C)c2csc(C3CC3)n2)cc1OC` (stereo unspecified), the “Percent Effect” value was 30.24%. For `Cc1oc(C(=O)O)cc1S(=O)(=O)Nc1ccccc1F`, the “Percent Effect” value was 96.87%.
